Test results: PubChem BioAssay (EPA / NIEHS)
Where “and” joins values, the source holds several entries; their conditions need not be identical. Equal values may be shown once. Some compounds were tested as several samples or in several runs, with calls that do not always agree. Calls of active or inactive are those of the source. The calls were made as follows: active = hit-call score of the fitted dose curve at least 0.9, where 1 is the maximum; inactive = score below 0.9.

Experiments:
[1] = CCTE_Harrill_HTTr_Apoptosis_MCF7: CCTE's 6-hour Apoptosis Assessment for the High-Throughput Transcriptomics (HTTr) Platform, in MCF-7 cells cultured in DMEM + 10% fetal bovine serum, Harrill Lab (AID 2284011)
Outline: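 Apoptosis in MCF-7 cells grown in DMEM with 10% fetal bovine serum was scored after a six hour exposure by high content imaging of caspase-3/7 activation (CellEvent Caspase 3/7 Green), with DMSO serving as negative control and baseline.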

[2] = ATG_CRE_CIS: Attagene CIS-FACTORIAL HepG2 Assay for human cAMP Responsive Element (CRE) binding protein 3 (AID 2282926); settings: HepG2 CRE cis-reporter, Attagene multiplexed mRNA; actives raise or lower the signal
Outline: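 Liver-derived HepG2, transfected with a CRE-containing reporter panel, exposed 24 h; transcript levels sized and quantified by capillary electrophoresis of labelled amplicons; signal changes either way referenced to vehicle.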

[3] = BSK_3C_uPAR: BioMAP Diversity Plus: 3C Assay for Urokinase-type plasminogen activator receptor (uPAR) Biomarker Activity (AID 2282998); settings: BioMAP 3C HUVEC, uPAR biomarker ELISA; actives raise or lower the signal
Outline: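 In this endothelial cell-based assay, human umbilical vein primary cells were treated with chemicals and harvested at 24 h. uPAR was quantified using ELISA, with gains or losses fitted relative to DMSO controls.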

[4] = read-out: Tissue Factor, F3 (gene 2152); test: BSK_CASM3C_TissueFactor: BioMAP Diversity Plus: CASM3C Assay for Tissue Factor Biomarker Activity (AID 2283052); settings: primary human coronary artery smooth muscle cells; actives raise or lower the signal;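 also: cell surface tissue factor protein level read by ELISA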
[5] = read-out: Interferon-gamma inducible Protein 10 (IP10), CXCL10 (gene 3627); test: BSK_hDFCGF_IP10: BioMAP Diversity Plus: hDFCGF Assay for Interferon-gamma inducible Protein 10 (IP10) Biomarker Activity (AID 2283053); settings: primary human foreskin fibroblasts; actives raise or lower the signal
Outline: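 ELISA quantification of IP-10 after a 24 h chemical exposure of human dermal foreskin fibroblast primary cultures. Both increases and decreases versus DMSO fitted.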

[6] = read-out: Urokinase-type plasminogen activator receptor (uPAR), PLAUR (gene 5329); test: BSK_CASM3C_uPAR: BioMAP Diversity Plus: CASM3C Assay for Urokinase-type plasminogen activator receptor (uPAR) Biomarker Activity (AID 2283054); settings: primary human coronary artery smooth muscle cells; actives raise or lower the signal;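 also: cell-surface uPAR protein level quantified by ELISA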
[7] = read-out: Collagen III, COL3A1 (gene 1281); test: BSK_hDFCGF_CollagenIII: BioMAP Diversity Plus: hDFCGF Assay for Collagen III Biomarker Activity (AID 2283056); settings: primary human foreskin fibroblasts; actives raise or lower the signal
Outline: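 Response relative to DMSO, fitted in both directions, reflects ELISA-measured collagen III in human primary skin fibroblasts 24 h after compound addition.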

[8] = read-out: Epidermal growth factor receptor (EGFR), EGFR (gene 1956); test: BSK_hDFCGF_EGFR: BioMAP Diversity Plus: hDFCGF Assay for Epidermal growth factor receptor (EGFR) Biomarker Activity (AID 2283057); settings: primary human foreskin fibroblasts; actives raise or lower the signal
Outline: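 EGFR levels by ELISA in human dermal fibroblast cultures, 24 h post-treatment, fitted bidirectionally versus DMSO. Parallel wells stained with sulforhodamine B to detect overt cytotoxicity.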

[9] = read-out: Macrophage colony-stimulating factor (MCSF), CSF1 (gene 1435); test: BSK_hDFCGF_MCSF: BioMAP Diversity Plus: hDFCGF Assay for Macrophage colony-stimulating factor (MCSF) Biomarker Activity (AID 2283060); settings: AC50: primary human foreskin fibroblasts, actives raise or lower the signal unless noted; outcome: primary human foreskin fibroblasts, actives raise or lower the signal unless noted
Outline: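 fibroblasts (human foreskin, primary), 24 h post-dose; M-CSF by ELISA; bidirectional fit, DMSO = baseline.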

[10] = read-out: Monokine induced gamma interferon (MIG), CXCL9 (gene 4283); test: BSK_hDFCGF_MIG: BioMAP Diversity Plus: hDFCGF Assay for Monokine induced gamma interferon (MIG) Biomarker Activity (AID 2283063); settings: primary human foreskin fibroblasts; actives raise or lower the signal
Outline: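 Endpoint derived by bidirectional fitting relative to DMSO; MIG quantified via ELISA in primary human foreskin fibroblasts harvested 24 h after dosing.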

[11] = read-out: Vascular cell adhesion molecule 1 (VCAM1), VCAM1 (gene 7412); test: BSK_hDFCGF_VCAM1: BioMAP Diversity Plus: hDFCGF Assay for Vascular cell adhesion molecule 1 (VCAM1) Biomarker Activity (AID 2283065); settings: primary human foreskin fibroblasts; actives raise or lower the signal;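 as to AC50: VCAM-1 protein level quantified by ELISA after 24 h chemical exposure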
Outline: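 Measured after 24 h chemical treatment of primary human skin fibroblasts, VCAM-1 was detected by ELISA and concentration-response analysed in both directions versus DMSO vehicle.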

[12] = read-out: Intercellular Adhesion Molecule 1 (ICAM1), ICAM1 (gene 3383); test: BSK_KF3CT_ICAM1: BioMAP Diversity Plus: KF3CT Assay for Intercellular Adhesion Molecule 1 (ICAM1) Biomarker Activity (AID 2283067); settings: primary human keratinocytes with fibroblasts; actives raise or lower the signal
Outline: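 Bidirectional curve fitting against a DMSO baseline was applied to ICAM-1 ELISA signal from primary human skin co-cultures harvested 24 h after treatment, with SRB staining of parallel wells for overt cytotoxicity.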

CD40, CD40 (gene 958) = test: BSK_LPS_CD40: BioMAP Diversity Plus: LPS Assay for CD40 Biomarker Activity (AID 2283076); settings: primary human HUVEC with PBMC; actives raise or lower the signal
Outline: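 Using a multiplexed primary human co-culture (umbilical vein endothelium plus PBMC), CD40 was read by ELISA 24 h after dosing, with cytotoxicity tracked by sulforhodamine B staining of parallel cultures and activity fitted bidirectionally versus DMSO.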

[13] = read-out: E-selectin (Homo sapiens) (UniProt P16581); test: BSK_LPS_Eselectin: BioMAP Diversity Plus: LPS Assay for Eselectin Biomarker Activity (AID 2283077); settings: primary human HUVEC with PBMC; actives raise or lower the signal
Outline: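 Dose chemical onto LPS-driven HUVEC/PBMC co-culture; after 24 h, run ELISA for E-selectin; fit up- and down-going responses relative to DMSO control.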

[14] = read-out: Monocyte Chemoattractant Protein-1 (MCP1), CCL2 (gene 6347); test: BSK_LPS_MCP1: BioMAP Diversity Plus: LPS Assay for Monocyte Chemoattractant Protein-1 (MCP1) Biomarker Activity (AID 2283081); settings: primary human HUVEC with PBMC; actives raise or lower the signal
Outline: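 Values derive from bidirectional fitting against DMSO of ELISA-measured MCP-1 in a human primary endothelial and mononuclear cell co-culture, 24 h after chemical addition under LPS activation.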

[15] = BSK_LPS_PGE2: BioMAP Diversity Plus: LPS Assay for Prostaglandin E2 (PGE2) Biomarker Activity (AID 2283082); settings: primary human HUVEC with PBMC; actives raise or lower the signal;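 as to AC50: secreted prostaglandin E2 measured by ELISA in LPS-stimulated co-culture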
Outline: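 PGE2 release measured by ELISA in an LPS-activated co-culture of human umbilical vein endothelial cells and peripheral blood mononuclear cells, read at 24 h post-dosing. DMSO served as baseline for bidirectional curve fitting.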

[16] = read-out: Macrophage colony-stimulating factor (MCSF), CSF1 (gene 1435); test: BSK_LPS_MCSF: BioMAP Diversity Plus: LPS Assay for Macrophage colony-stimulating factor (MCSF) Biomarker Activity (AID 2283083); settings: primary human HUVEC with PBMC; actives raise or lower the signal
Outline: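 Bidirectional fit versus DMSO of ELISA-measured M-CSF in co-cultured human umbilical vein endothelial cells and PBMC, sampled 24 h after dosing.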

CD69, CD69 (gene 969) = test: BSK_SAg_CD69: BioMAP Diversity Plus: SAg Assay for CD69 Biomarker Activity (AID 2283089); settings: primary human HUVEC with PBMC; actives raise or lower the signal;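 as to AC50: cell surface CD69 protein quantified by ELISA with fluorescence detection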
Outline: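 ELISA, fluorescence read-out: CD69 on human umbilical vein endothelial cell + PBMC co-culture, 24 h post-dosing. Gain or loss of signal fitted bidirectionally against DMSO baseline.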

[17] = read-out: E-selectin (Homo sapiens) (UniProt P16581); test: BSK_SAg_Eselectin: BioMAP Diversity Plus: SAg Assay for Eselectin Biomarker Activity (AID 2283091); settings: primary human HUVEC with PBMC; actives raise or lower the signal
Outline: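 Endpoint values derive from bidirectional fitting relative to DMSO, using ELISA-measured E-selectin in a human vascular co-culture (umbilical vein endothelium plus PBMC) sampled 24 h after dosing.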

[18] = read-out: Interleukin-8 (IL8), CXCL8 (gene 3576); test: BSK_SAg_IL8: BioMAP Diversity Plus: SAg Assay for Interleukin-8 (IL8) Biomarker Activity (AID 2283094); settings: primary human HUVEC with PBMC; actives raise or lower the signal
Outline: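 ELISA readout of IL-8 from a superantigen-activated endothelial/PBMC primary human co-culture, taken 24 h post-dosing and fitted in both directions against DMSO; parallel SRB total-protein staining flags overt cytotoxicity.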

Measured: AC50

Chain of E-selectin (Homo sapiens) (P16581 whole entry, looked up): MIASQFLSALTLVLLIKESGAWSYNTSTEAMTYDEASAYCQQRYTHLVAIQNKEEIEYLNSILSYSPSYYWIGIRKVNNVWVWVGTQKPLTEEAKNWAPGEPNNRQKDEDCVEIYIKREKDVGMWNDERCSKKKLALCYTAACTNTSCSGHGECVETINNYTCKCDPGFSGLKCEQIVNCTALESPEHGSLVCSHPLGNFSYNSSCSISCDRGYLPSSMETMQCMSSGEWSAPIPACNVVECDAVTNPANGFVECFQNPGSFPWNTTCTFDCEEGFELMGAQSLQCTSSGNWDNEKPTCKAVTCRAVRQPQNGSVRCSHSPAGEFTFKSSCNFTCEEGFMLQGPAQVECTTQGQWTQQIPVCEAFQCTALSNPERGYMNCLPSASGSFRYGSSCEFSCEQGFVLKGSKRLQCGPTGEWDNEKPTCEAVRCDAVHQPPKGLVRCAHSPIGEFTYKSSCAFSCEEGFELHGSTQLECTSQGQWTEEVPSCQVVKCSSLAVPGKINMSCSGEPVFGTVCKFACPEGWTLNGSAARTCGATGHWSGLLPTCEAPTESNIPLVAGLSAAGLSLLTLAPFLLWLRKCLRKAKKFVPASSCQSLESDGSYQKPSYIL

O=C(O)c1cc(Cl)cc(Cl)c1O
inactive: [1]

CCO[Si](OCC)(OCC)c1ccccc1
inactive: [2]

CCCCNC(N)=O
inactive: [2]

CCC[Si](OC(C)=O)(OC(C)=O)OC(C)=O
active: [6] 3.83 µM
inactive: [3] | [4] | [5] | [6] | [7] | [8] | [9] | [10] | [11] | [12] | CD40, CD40 (gene 958) | [13] | [14] | [15] | [16] | CD69, CD69 (gene 969) | [17] | [18]

CC(=O)O[C@]1(C(C)=O)CC[C@H]2[C@@H]3C=C(C)C4=CC(=O)CC[C@]4(C)[C@H]3CC[C@@]21C
inactive: [1]

COc1cc(CNC(=O)CCCC/C=C/C(C)C)ccc1O
inactive: [3] | [4] | [5] | [6] | [7] | [8] | [9] | [10] | [11] | [12] | CD40, CD40 (gene 958) | [13] | [14] | [16] | CD69, CD69 (gene 969) | [17] | [18] | [1]
active: [11] 0.384 µM | [15] 4.62 µM and 2.9 µM | CD69, CD69 (gene 969) 27.1 µM

CC1=C(CC(=O)O)c2cc(F)ccc2/C1=C\c1ccc(S(C)=O)cc1 (configuration not stated)
inactive: [1]

CCCCCCCCCC/C=C/C1CC(=O)OC1=O (configuration not stated)
inactive: [3] | [4] | [5] | [6] | [7] | [8] | [9] | [10] | [11] | [12] | CD40, CD40 (gene 958) | [13] | [14] | [15] | [16] | CD69, CD69 (gene 969) | [17] | [18]

Cc1ccnc(N)c1
inactive: [1]

CC[N+](CC)(CC(=O)Nc1c(C)cccc1C)Cc1ccccc1
inactive: [3] | [4] | [5] | [6] | [7] | [8] | [9] | [10] | [11] | [12] | CD40, CD40 (gene 958) | [13] | [14] | [15] | [16] | CD69, CD69 (gene 969) | [17] | [18]
